# Sampled rows, rich in hits. Any-hit rate of the full collection: about 4.8%.
# Mot1-301 SUMO = SUMOylation pathway inhibition by Mot1-301 growth rescue; growth rescue, % at 18.8 µM; hit rate 1% among 320,000; S. cerevisiae Mot1-301 growth rescue, ATP luminescence, 38.5C; percent above DMSO median, 100 means doubled;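 active = every valid replicate shows activation above 250% relative to neutral control wells; inactive = the rest, any valid replicate at or below 250%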;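 note: OY570 slx delta 5 strain wells were the positive control but not used for scaling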
# AI-2 QS mod = modulates the Vibrio harveyi AI-2 quorum sensing system. activity change, % at 7.5 µM. Vibrio harveyi JMH597 AI-2 luminescence/OD600 ratio, 9 h; stronger effect = lower value; strain lacks LuxN and CqsS sensors; 0 = neutral-control median. hit rate 0.4% among 300,000; in the data active = activity change below about -75%, passing the limit was not always enough; inconclusive = no clear call, values can overlap the other calls;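 note: luminescence divided by OD600 gain over 9 h not by final OD600 alone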
# HIF activator = HIF pathway transcriptional activation; U2OS HRE-luciferase reporter, luminescence; normalized: DMSO 0%, desferrioxamine 100%; activation, % at 7.5 µM (by protocol); hit rate 0.32% among 300,000; AID 1910;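 active = mean activation of at least 10% of the iron chelator positive control signal, with at least half of replicates also reaching 10%; inconclusive = mean and replicate majority disagree about reaching 10%; inactive = mean and most replicates under 10%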
# ALR inh = blocks human ALR sulfhydryl oxidase activity. P55789. hit rate 3.8% among 290,000. purified ALR, DTT oxidation, H2O2 HRP-luminol luminescence. inhibition, % (concentration not given with the values). AID 485317;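 active = mean replicate inhibition above about 79%, with every replicate also reaching it, limit read from the data; inconclusive = only one of the two criteria met; inactive = mean below limit and not every replicate reaching it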
# Target sequence (P55789 whole entry, looked up): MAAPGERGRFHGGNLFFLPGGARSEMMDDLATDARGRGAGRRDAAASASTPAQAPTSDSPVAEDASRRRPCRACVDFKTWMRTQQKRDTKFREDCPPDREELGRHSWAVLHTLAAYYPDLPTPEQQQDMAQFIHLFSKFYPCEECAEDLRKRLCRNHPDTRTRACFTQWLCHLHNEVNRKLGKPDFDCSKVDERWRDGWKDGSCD
# * hit, by the source's call; u = inconclusive; x = not tested or not shown.
SMILES,Mot1-301 SUMO,AI-2 QS mod,HIF activator,ALR inh
NCCN1C(=O)S/C(=C\c2ccc3c(c2)OCO3)C1=O,-25,13,2,92*
COCCn1c(=NC(=O)CSCC(=O)Nc2cc(C)on2)sc2cc(C(=O)OC)ccc21,-9,42,0,92*
CC[C@]12c3[nH]c4ccccc4c3CCN1C(=O)C(CC(=O)NCCC1=CCCCC1)C[C@@H]2C(=O)N1CCN(C(=O)c2ccco2)CC1 (stereo partly specified),-5,x,x,x
COc1cc(/C=N/n2c(COc3ccccc3)n[nH]c2=S)cc(Br)c1O,16,14,0,97*
O=C(CCN1C(=O)c2ccccc2S1(=O)=O)N1CCN(c2ccccc2)CC1,108,3,0,88*
O=C(NCC(=O)N1CCN(c2ccccc2O)CC1)c1ccco1,-5,16,0,90*
COc1ccc2c(C)cc(SCC(=O)c3ccc4c(c3)OCO4)nc2c1,-2,3,1,99*
S=C(NCc1ccccc1)Nc1cccc(Cl)c1,-7,-78*,x,-2
COc1ccc(OC)c(NC(=O)Cc2coc3ccc(C)cc23)c1,2,14,x,-3
COc1cc(NC(=O)C(c2ccccc2)c2ccccc2)c(C(=O)O)cc1OC,-10,22,0,92*
S=c1[nH]c2ccc(Cl)cc2[nH]1,x,11,0,56
COc1ccc2cc(C(=O)/C=C/c3cc(OC)c(O)c(OC)c3)ccc2c1,7,-71,0,6
O=C(CN1CCOCCOCCOCC1)Nc1ccccc1,20,23,-1,1
COc1cccc(NC(=O)CCCn2c(=S)[nH]c3ccccc3c2=O)c1,-18,-1,0,83*
COc1cccc(O)c1CN1CCC(n2nccc2NC(=O)c2ccc3c(c2)OCO3)CC1,-13,16,-2,11
COCCCn1c(=O)c2sccc2n(Cc2cc(C(=O)OC)ccc2OC)c1=O,-15,1,0,16
COC(=O)c1sc(-c2ccccc2)cc1NC(=O)C1CC1,-1,18,0,-9
COc1ccc(CN2C(=O)c3cccnc3C2=O)cc1S(=O)(=O)N1CCOc2ccc(C)cc21,6,19,-1,-5
CCN(CC)c1ccc(CNc2nc3ccccc3n2CCN2CCOCC2)cc1,5,9,0,98*
COc1ccc(-c2nc(NC(=O)c3ccc(OCC(=O)N4CCOCC4)c(OC)c3)sc2C)cc1,2,33,0,96*
S=c1nc(-c2cc(Cl)cc(Cl)c2)[nH][nH]1,-12,-4,0,98*
COC(=O)c1ccc(NC(=O)Cn2nc(C)c3ccccc3c2=O)cc1,1,-96*,0,-2
O=C(Nc1ccccc1C(=O)N/N=C/c1ccc(F)cc1)c1ccccc1Br,-18,25,0,x
CN(C(=O)c1ccc(F)cc1)c1ccc(OCC(=O)Nc2ccccc2C(=O)O)cc1,-16,x,x,-7
Cc1[nH]n(-c2nc(-c3cccc([N+](=O)[O-])c3)cs2)c(=O)c1C,-2,24,2,97*
SMILES,Mot1-301 SUMO,AI-2 QS mod,HIF activator,ALR inh
CCOc1ccc(NC(=O)CC2C(=O)Nc3ccccc3N2C(=O)c2ccccc2)cc1 (stereo unspecified),1,-11,26*,-1
COc1cc(CNc2ccc(C)c(C)c2)cc(OC)c1OC,122,30,2,97*
COC(=O)c1cc(S(=O)(=O)NCc2cccc(OC)c2)cn1C,25,8,0,14
CCOc1ccc(-n2c(C)cc(/C=C3/C(=N)N4C(=NC3=O)SN=C4S(C)(=O)=O)c2C)cc1,-3,15,0,98*
COc1cc(S(=O)(=O)N2CC(=O)Nc3ccccc32)ccc1NC(C)=O,4,39,0,-9
CCCCSCCCNC(=O)CS(=O)Cc1nc(-c2cccc(C)c2)oc1C (stereo unspecified),-27,14,5,99*
COc1ccc(CCNC(=O)CS(=O)Cc2nc(-c3ccccc3Cl)oc2C)cc1OC (stereo unspecified),-5,1,0,98*
Cn1nc(-c2ccc(Cl)cc2)c2cc(C(=O)N3CCOCC3)sc21,-25,14,x,95*
COC(=O)N1C(=O)[C@@](c2ccccc2)(C2CCCCC2)N1C(=O)OC,232,21,2,12
CCN(C(=O)CSc1nc(-c2ccccc2)c(-c2ccccc2)[nH]1)C1CCS(=O)(=O)C1 (stereo unspecified),44,8,0,99*
O=C(CCN1CCN(Cc2ccccc2)CC1)Nc1ccccc1Cl,327*,32,0,-8
CCC1C(c2ccccc2)N(C)C(c2ccccc2)CC1(O)c1ccccc1 (stereo unspecified),178,99,0,-11
Cc1ccnc2nc(C(=O)OCC(=O)N(Cc3ccccc3)C(C)C)nn12,8,x,x,25
COc1ccc(CCN(C)C2CCCN(S(=O)(=O)c3ccccc3)C2)cc1OC (stereo unspecified),56,32,-24,-1
CCN(CC)c1ccc(C(=O)N/N=C(\C)c2ccc(O)cc2)cc1,-5,-5,0,94*
Cc1ccc(N2C(=O)c3ccc(C(=O)N4CCN(c5ccc(C)c(C)c5)CC4)cc3C2=O)cc1,1,30,-1,-2
O=C(NC1CCN(Cc2ccccc2)CC1)C1CCN(S(=O)(=O)c2cccc([N+](=O)[O-])c2)CC1,49,23,1,-23
COc1ccccc1CN(C)C(=O)C1COc2ccccc2O1 (stereo unspecified),-21,2,0,100*
O=C(O)/C=C\C(=O)Nc1ccc(N2CCN(c3cccc(Cl)c3)CC2)cc1,73,18,0,99*
O=C1CN(c2ccccc2)C(=S)N1C(=O)c1ccccc1,251,-2,1,98*
CCCc1c(C(=O)Nc2ccc(F)cc2F)cnn1-c1ccccc1,8,4,0,-3
Cc1ccc(C(=O)CC(=O)c2ccccc2)cc1,14,28,4,1
O=S(=O)(NC1CCN(Cc2ccccc2)CC1)c1ccc2ccccc2c1,322*,28,0,-8
O=C(O)c1cccc(S(=O)(=O)Nc2ccc(N3CCCCC3)cc2)c1,-2,x,x,99*
O=C(CSCc1ccc(Cl)cc1)Nc1ccc(Br)cc1C(=O)O,-27,21,1,96*
SMILES,Mot1-301 SUMO,AI-2 QS mod,HIF activator,ALR inh
CCC(/C=C1\Sc2ccc(OC)cc2N1CC)=C\c1sc2ccc(OC)cc2[n+]1CCCS(=O)(=O)[O-],-29,-1,0,97*
COc1cc(C#N)c(N=C(SCC#N)N2CCOCC2)cc1OC,5,9,0,98*
COc1ccccc1NC(=O)C(C)OC(=O)/C(=C/c1ccccc1)NC(C)=O (stereo unspecified),4,7,0,14
COC(=O)c1cc(NCc2ccc3c(c2)OCO3)ccc1N1CCOCC1,5,9,0,-1
COc1ccc(/C=N/NC(=O)CCn2cnc3ccccc32)cc1,4,12,0,-20
O=[N+]([O-])c1ccccc1/C=N/n1c(C2CCCCC2)n[nH]c1=S,17,19,0,97*
CC(=O)c1ccc(OC(C)C(=O)NCC2(N3CCOCC3)CCCCC2)cc1 (stereo unspecified),-10,x,x,-1

# Source: PubChem BioAssay
